Test results as given in PubChem BioAssay (Tox21).
Values without a mark were called inactive. Results filed as inconclusive are left out. Entries that show only a call come without a potency. Calls of active or inactive are those of the source. Unless noted, the call rests on the fitted dose curve; in most records, active means well fitted curve in the direction sought with a large enough effect in the repeat runs; inconclusive means weak or mixed curves; inactive means no such curve, though single readings can be large; an effect the other way counts as inactive or inconclusive.

Key:
[1] = Human pregnane X receptor (PXR) small molecule agonists, qHTS cell viability counter screen (AID 1346977); further: nearly all actives have a fitted effect of over 50% in size; further: potency means the concentration at half of the fitted maximal effect
Method in brief: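 After a 5hr pre-incubation, PXR-Luc HepG2 cells received compounds plus positive control in DMSO and were kept 24hr at 37C. Cell viability was quantified by fluorescence from CellTiter-Fluor added for the final hour.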

[2] = Caspase-3/7 induction in HepG2 cells by small molecules, qHTS assay (AID 1346978); further: nearly all actives have a fitted effect of over 15% in size
Method in brief: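 Wild-type HepG2 cells (2,000/well) were settled 5 h at 37 C, 5% CO2, then exposed to compounds in DMSO for 17 h. Caspase-3/7 activity was read by luminescence 30 min after adding Caspase-Glo 3/7 reagent at room temperature.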

[3] = Caspase-3/7 induction in CHO-K1 cells by small molecules, qHTS cell viability counter screen (AID 1346979); further: nearly all actives have a fitted effect of over 35% in size; further: potency means the concentration at half of the fitted maximal effect
Method in brief: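 Multiplexed with Caspase-Glo 3/7 in CHO-K1 cells, this counter screen added CellTiter-Fluor after 16hr of compound exposure and recorded fluorescence 1hr later.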

[4] = Caspase-3/7 induction in CHO-K1 cells by small molecules, qHTS assay (AID 1346980); further: nearly all actives have a fitted effect of over 15% in size
Method in brief: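 Wild-type cells were seeded at 1,500 per well and settled 5 hr at 37 C, 5% CO2, then exposed to DMSO-dissolved compounds for 17 hr. Caspase-Glo 3/7 reagent was added, and luminescence was read after 30min at room temperature.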

[5] = Caspase-3/7 induction in HepG2 cells by small molecules, qHTS cell viability counter screen (AID 1346981); further: nearly all actives have a fitted effect of over 30% in size; further: potency means the concentration at half of the fitted maximal effect
Method in brief: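 Fluorescence read-out of live-cell protease activity (CellTiter-Fluor) after 1 hr with reagent. This was measured in the same wells as the caspase-3/7 luminescence, on HepG2 cells exposed to DMSO-dissolved compounds for 16 hr at 37 C.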

[6] = molecular target: Nuclear receptor subfamily 1 group I member 2 (Homo sapiens) (UniProt O75469); assay: Human pregnane X receptor (PXR) small molecule agonists, qHTS assay (AID 1346982); further: nearly all actives have a fitted effect of over 35% in size; further: potency means the concentration at half of the fitted maximal effect
Chain of Nuclear receptor subfamily 1 group I member 2 (Homo sapiens) (O75469 whole entry, looked up): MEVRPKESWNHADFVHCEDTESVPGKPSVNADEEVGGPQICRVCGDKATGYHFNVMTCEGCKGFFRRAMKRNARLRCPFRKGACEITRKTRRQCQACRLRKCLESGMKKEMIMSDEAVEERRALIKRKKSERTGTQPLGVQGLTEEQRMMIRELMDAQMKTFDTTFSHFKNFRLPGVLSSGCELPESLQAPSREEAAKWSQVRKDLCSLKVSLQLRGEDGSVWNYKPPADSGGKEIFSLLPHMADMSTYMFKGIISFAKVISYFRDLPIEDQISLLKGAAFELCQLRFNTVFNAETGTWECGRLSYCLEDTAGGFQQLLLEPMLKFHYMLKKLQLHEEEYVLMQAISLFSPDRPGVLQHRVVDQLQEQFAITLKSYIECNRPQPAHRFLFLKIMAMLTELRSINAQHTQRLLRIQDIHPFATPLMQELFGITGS
Method in brief: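 HepG2 PXR-Luc reporter line, 5% charcoal-stripped FBS; 5 hr pre-incubation, compound (DMSO) 24 hr at 37 C/5% CO2; ONE-Glo 30 min RT; luminescence read-out.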

[7] = molecular target: Acetylcholinesterase (Homo sapiens) (UniProt P22303); assay: Acetylcholinesterase (AChE) small molecule antagonists: colormetric cell-based qHTS assay (AID 1347395; calls by dose curve; further: nearly all actives have a fitted effect of over 30% in size; further: potency means the concentration at half of the fitted maximal effect)
Chain of Acetylcholinesterase (Homo sapiens) (P22303 whole entry, looked up): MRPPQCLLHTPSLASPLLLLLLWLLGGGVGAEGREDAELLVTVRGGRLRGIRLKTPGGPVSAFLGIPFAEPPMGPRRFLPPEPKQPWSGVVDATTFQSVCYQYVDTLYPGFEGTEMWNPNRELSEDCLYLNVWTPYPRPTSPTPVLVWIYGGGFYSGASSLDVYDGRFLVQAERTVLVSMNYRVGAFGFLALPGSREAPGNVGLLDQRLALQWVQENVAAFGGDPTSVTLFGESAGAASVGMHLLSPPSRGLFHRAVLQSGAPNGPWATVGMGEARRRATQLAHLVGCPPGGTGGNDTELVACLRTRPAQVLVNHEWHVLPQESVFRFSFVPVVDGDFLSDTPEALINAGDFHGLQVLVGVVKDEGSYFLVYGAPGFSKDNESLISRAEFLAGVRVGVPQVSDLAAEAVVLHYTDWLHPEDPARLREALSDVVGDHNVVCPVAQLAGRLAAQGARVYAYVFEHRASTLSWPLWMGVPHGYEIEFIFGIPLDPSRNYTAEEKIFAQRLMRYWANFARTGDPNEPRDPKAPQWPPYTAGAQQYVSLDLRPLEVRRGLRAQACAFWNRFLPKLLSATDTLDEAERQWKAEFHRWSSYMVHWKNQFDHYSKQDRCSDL
Method in brief: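 In this cell-based qHTS, attached SH-SY5Y cells were treated with test chemicals for 30 min, after which acetylthiocholine hydrolysis was followed by DTNB colour development over 90 min at 37 C.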

[8] = molecular target: Acetylcholinesterase (Homo sapiens) (UniProt P22303); assay: Acetylcholinesterase (AChE) small molecule antagonists: enzyme-based qHTS assay (AID 1347397; calls by dose curve; further: nearly all actives have a fitted effect of over 55% in size; further: potency means the concentration at half of the fitted maximal effect); conditions: Potency: AChE enzyme activity inhibition
Method in brief: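 Compound or DMSO vehicle was pin-transferred onto recombinant human AChE (50 mU/mL as dispensed) and left 30 min at room temperature. Acetylthiocholine with DTNB then started the reaction, read colorimetrically 10 min later.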

[9] = molecular target: Acetylcholinesterase (Homo sapiens) (UniProt P22303); assay: Acetylcholinesterase (AChE) small molecule antagonists: fluorescence cell-based qHTS assay (AID 1347398; calls by dose curve; further: nearly all actives have a fitted effect of over 50% in size; further: potency means the concentration at half of the fitted maximal effect); conditions: Potency: AChE activity
Method in brief: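 Using neuroblastoma SH-SY5Y cells as the enzyme source, test chemicals are preincubated 30 min at 37 C; AChE-driven acetylthiocholine cleavage is then quantified by thiocholine-dependent Thiolite Green fluorescence after 40 min at room temperature.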

[10] = molecular target: Acetylcholinesterase (Homo sapiens) (UniProt P22303); assay: Acetylcholinesterase (AChE) small molecule antagonists: enzyme-based qHTS assay with human liver microsomes (AID 1347399; calls by dose curve; further: nearly all actives have a fitted effect of over 60% in size; further: potency means the concentration at half of the fitted maximal effect); conditions: Potency: qHTS inhibition
Method in brief: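 Recombinant human AChE (50 mU/mL in the enzyme mix) and human liver microsomes (0.25 mg/mL final) were preincubated with compound and NADPH (0.25 mg/mL final) for 30 min at 37 C. Acetylthiocholine/DTNB was then added; thiocholine was read colorimetrically after 10 min at room temperature.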

[11] = molecular target: Cytochrome P450 2C9 (Homo sapiens) (UniProt P11712); assay: Cytochrome P450 Family 2 Subfamily C Member 9 (CYP2C9) small molecule antagonists: luciferase reporter qHTS assay (AID 1671198); further: nearly all actives have a fitted effect of over 50% in size; further: potency means the concentration at half of the fitted maximal effect
Chain of Cytochrome P450 2C9 (Homo sapiens) (P11712 whole entry, looked up): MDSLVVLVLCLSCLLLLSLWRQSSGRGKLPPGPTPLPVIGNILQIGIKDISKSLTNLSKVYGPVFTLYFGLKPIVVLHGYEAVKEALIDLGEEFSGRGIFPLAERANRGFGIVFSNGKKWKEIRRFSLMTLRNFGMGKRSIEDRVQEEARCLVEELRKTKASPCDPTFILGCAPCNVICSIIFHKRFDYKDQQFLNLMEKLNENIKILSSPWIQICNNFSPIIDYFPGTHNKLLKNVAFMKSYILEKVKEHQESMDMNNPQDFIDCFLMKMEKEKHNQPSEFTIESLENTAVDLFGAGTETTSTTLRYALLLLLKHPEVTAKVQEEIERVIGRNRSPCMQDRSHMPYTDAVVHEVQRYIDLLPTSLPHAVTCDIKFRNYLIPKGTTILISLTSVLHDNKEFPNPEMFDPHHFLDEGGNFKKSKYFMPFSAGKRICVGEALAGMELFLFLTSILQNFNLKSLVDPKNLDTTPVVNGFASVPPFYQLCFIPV
Method in brief: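 CYP2C9 activity was measured with a P450-Glo proluciferin substrate. Enzyme–substrate mix was held with compound for 10 min at room temperature, then NADPH regeneration solution was added for 1 h at 37C. Luciferin product was read as luminescence.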

[12] = molecular target: Voltage-gated inwardly rectifying potassium channel KCNH2 (Homo sapiens) (UniProt Q12809); assay: Human Ether-a-go-go-Related Gene (hERG) channel small molecule antagonists: fluorescence cell-based qHTS assay (AID 1671200); further: nearly all actives have a fitted effect of over 50% in size; further: potency means the concentration at half of the fitted maximal effect
Chain of Voltage-gated inwardly rectifying potassium channel KCNH2 (Homo sapiens) (Q12809 whole entry, looked up): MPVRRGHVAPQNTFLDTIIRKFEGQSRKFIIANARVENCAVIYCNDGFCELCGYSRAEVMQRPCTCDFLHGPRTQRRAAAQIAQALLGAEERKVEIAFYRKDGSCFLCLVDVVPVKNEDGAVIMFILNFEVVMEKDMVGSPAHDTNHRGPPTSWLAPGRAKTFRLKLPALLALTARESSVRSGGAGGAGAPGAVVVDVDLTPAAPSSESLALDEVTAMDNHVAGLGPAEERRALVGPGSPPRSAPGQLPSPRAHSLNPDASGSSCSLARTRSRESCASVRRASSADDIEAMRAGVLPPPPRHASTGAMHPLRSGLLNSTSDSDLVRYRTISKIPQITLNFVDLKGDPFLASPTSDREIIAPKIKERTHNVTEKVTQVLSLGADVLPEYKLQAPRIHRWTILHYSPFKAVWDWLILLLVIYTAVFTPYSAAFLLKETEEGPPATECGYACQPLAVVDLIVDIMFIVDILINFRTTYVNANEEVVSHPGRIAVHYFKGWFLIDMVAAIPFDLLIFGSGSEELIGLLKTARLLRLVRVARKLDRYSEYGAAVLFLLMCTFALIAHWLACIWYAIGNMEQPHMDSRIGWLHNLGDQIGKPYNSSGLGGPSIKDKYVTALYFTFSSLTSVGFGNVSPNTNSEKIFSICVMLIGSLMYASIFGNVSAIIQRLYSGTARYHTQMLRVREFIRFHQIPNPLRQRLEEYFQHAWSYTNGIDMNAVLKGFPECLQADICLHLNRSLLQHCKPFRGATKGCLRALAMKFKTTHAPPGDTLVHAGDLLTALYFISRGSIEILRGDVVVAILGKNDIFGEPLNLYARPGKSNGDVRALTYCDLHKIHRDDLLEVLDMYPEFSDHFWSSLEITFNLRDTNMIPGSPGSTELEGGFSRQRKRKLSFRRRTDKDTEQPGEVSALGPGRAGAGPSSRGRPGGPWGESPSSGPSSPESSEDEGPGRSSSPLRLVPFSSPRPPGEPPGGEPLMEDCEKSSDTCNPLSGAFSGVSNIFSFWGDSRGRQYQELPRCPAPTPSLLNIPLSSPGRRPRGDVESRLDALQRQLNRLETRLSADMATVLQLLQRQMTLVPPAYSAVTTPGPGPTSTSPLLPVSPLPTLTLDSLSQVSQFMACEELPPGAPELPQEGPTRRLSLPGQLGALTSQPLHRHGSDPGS
Method in brief: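 Cell line hERG-U2OS; dye FluxOR II, 1 h RT dark; Tl+ stimulus; ex 480/em 540 nm, read each second for 2 min.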

[13] = molecular target: Cytochrome P450 3A4 (Homo sapiens) (UniProt P08684); assay: Cytochrome P450 Family 3 Subfamily A Member 4 (CYP3A4) small molecule antagonists: luciferase reporter qHTS assay (AID 1671201); further: nearly all actives have a fitted effect of over 50% in size; further: potency means the concentration at half of the fitted maximal effect
Chain of Cytochrome P450 3A4 (Homo sapiens) (P08684 whole entry, looked up): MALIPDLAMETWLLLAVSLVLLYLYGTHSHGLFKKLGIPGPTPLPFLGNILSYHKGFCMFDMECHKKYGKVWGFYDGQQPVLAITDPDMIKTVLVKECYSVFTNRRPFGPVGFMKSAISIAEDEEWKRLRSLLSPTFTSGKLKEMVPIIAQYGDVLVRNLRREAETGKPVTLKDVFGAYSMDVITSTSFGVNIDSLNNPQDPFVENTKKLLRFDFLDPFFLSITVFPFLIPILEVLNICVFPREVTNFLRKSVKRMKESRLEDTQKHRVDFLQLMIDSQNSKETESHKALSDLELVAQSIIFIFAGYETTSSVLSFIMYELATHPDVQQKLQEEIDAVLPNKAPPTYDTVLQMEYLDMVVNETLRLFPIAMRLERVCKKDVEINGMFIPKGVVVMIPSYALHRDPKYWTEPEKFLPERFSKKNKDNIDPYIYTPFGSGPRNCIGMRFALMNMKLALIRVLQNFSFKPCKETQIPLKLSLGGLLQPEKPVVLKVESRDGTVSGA
Method in brief: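 Room-temperature assay throughout: 10 min compound–enzyme/substrate preincubation, 1 h reaction after NADPH regeneration solution, 20 min detection. Luciferin formed from proluciferin substrate is quantified by luminescence.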

[14] = molecular target: Cytochrome P450 2D6 (Homo sapiens) (UniProt P10635); assay: Cytochrome P450 Family 2 Subfamily D Member 6 (CYP2D6) small molecule antagonists: luciferase reporter qHTS assay (AID 1671196); further: nearly all actives have a fitted effect of over 50% in size; further: potency means the concentration at half of the fitted maximal effect
Chain of Cytochrome P450 2D6 (Homo sapiens) (P10635 whole entry, looked up): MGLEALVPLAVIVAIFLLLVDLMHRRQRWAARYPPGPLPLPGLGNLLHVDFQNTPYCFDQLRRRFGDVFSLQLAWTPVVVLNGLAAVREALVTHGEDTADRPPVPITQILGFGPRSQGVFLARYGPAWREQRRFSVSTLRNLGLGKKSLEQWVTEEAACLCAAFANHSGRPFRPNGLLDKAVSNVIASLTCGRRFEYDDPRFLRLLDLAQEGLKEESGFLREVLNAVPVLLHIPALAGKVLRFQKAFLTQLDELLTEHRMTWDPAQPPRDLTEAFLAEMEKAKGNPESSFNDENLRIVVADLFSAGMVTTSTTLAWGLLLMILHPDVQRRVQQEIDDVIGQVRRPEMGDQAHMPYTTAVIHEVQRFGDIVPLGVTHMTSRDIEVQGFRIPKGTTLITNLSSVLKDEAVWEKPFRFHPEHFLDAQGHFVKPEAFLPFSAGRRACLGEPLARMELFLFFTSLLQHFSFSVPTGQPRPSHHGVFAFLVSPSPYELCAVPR
Method in brief: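 Luminogenic proluciferin substrate, CYP2D6 enzyme; 10 min RT preincubation with compound, NADPH regeneration system added, 1 h RT. Stop/detection reagent, 20 min RT, luminescence read (RLU). Signal proportional to CYP activity.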

[15] = molecular target: Cytochrome P450 2C19 (Homo sapiens) (UniProt P33261); assay: Cytochrome P450 Family 2 Subfamily C Member 19 (CYP2C19) small molecule antagonists: luciferase reporter qHTS assay (AID 1671197); further: nearly all actives have a fitted effect of over 65% in size; further: potency means the concentration at half of the fitted maximal effect
Chain of Cytochrome P450 2C19 (Homo sapiens) (P33261 whole entry, looked up): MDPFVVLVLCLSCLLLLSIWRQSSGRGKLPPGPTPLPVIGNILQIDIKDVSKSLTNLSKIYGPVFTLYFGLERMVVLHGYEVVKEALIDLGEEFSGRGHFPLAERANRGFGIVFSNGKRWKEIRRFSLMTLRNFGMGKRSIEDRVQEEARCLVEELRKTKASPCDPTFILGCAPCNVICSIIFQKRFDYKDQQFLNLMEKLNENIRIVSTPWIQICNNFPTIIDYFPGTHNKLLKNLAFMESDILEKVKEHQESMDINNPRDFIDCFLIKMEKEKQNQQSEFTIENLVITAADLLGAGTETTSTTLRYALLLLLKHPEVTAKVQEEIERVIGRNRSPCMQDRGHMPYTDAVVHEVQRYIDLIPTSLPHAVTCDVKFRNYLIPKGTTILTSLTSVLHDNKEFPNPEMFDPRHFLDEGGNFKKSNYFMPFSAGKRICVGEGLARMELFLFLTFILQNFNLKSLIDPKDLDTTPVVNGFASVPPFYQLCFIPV
Method in brief: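 Luminescent readout of CYP2C19 activity: luciferin product detected 20 min after adding detection reagent. Before that, compound and enzyme-substrate mix preincubated 10 min at room temperature; NADPH-regenerating system started a 1 h, 37C reaction. Ketoconazole as positive control.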

[16] = molecular target: Cytochrome P450 1A2 (Homo sapiens) (UniProt P05177); assay: Cytochrome P450 Family 1 Subfamily A Member 2 (CYP1A2) small molecule antagonists: luciferase reporter qHTS assay (AID 1671199); further: nearly all actives have a fitted effect of over 50% in size; further: potency means the concentration at half of the fitted maximal effect
Chain of Cytochrome P450 1A2 (Homo sapiens) (P05177 whole entry, looked up): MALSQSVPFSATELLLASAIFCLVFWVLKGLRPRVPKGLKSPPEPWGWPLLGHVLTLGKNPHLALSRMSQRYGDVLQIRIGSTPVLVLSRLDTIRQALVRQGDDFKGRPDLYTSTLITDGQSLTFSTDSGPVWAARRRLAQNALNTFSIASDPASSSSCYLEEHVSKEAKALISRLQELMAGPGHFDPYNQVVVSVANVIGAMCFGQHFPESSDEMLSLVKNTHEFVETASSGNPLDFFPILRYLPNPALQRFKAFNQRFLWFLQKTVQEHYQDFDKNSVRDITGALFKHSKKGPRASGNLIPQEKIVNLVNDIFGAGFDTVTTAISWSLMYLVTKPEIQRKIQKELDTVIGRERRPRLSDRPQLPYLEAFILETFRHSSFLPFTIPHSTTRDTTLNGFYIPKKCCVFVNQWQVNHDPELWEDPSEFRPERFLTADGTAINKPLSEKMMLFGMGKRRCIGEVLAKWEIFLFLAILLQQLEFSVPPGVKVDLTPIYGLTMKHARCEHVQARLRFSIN
Method in brief: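 Luminescence readout (relative luminescence units) after luciferin detection reagent, 20 min RT. Preceded by 1 h room-temperature CYP1A2 reaction with NADPH regeneration solution following 10 min compound preincubation with enzyme and proluciferin substrate. Furafylline positive control.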

[17] = molecular target: Nuclear receptor subfamily 1 group I member 2 (Rattus norvegicus) (UniProt Q9R1A7); assay: Rat pregnane X receptor (rPXR) activation by small molecules, qHTS assay (AID 1346983); conditions: rPXR luciferase reporter cells, One-Glo luminescence, 24 h; max activation: active compounds read high; further: nearly all actives have a fitted effect of over 20% in size
Method in brief: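 Cell-based rPXR luciferase reporter assay, 2,000 cells per well, rested 5hr at 37 C before compound addition in DMSO, then 24 hr at 37 C. One-Glo reagent was added and luminescence read after 30 min at room temperature.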

Structure (SMILES)	Potency [1]	Potency [2]	Potency [3]	Potency [4]	Potency [5]	Potency [6]	Potency [7]	Potency [8]	Potency [9]	Potency [10]	Potency [11]	Potency [12]	Potency [13]	Potency [14]	Potency [15]	Potency [16]	max activation [17]
CC1CN1 (stereo not drawn)	inactive	inactive	inactive	inactive	inactive	inactive	inactive	inactive	inactive	inactive	inactive	inactive	inactive	–	–	–	–
N#CCCl	inactive	inactive	inactive	inactive	inactive	–	inactive	inactive	inactive	inactive	–	–	66 µM (active)	29.5 µM (active)	37.1 µM (active)	33.1 µM (active)	–
Cc1cccc(Cc2cnc[nH]2)c1C	inactive	inactive	inactive	inactive	inactive	inactive	inactive	–	–	inactive	0.347 µM (active)	inactive	–	2.45 µM (active)	2.19 µM (active)	0.911 µM (active)	–
O=c1[nH]c(Cl)c(Cl)cc1Cl	inactive	inactive	inactive	inactive	inactive	–	inactive	inactive	inactive	inactive	39.9 µM (active)	inactive	inactive	–	inactive	–	–
CC(C)c1c(CN(C)C(C)Cc2ccccc2)n(C)n(-c2ccccc2)c1=O (stereo not drawn)	inactive	inactive	inactive	inactive	inactive	–	–	inactive	inactive	inactive	4.36 µM (active)	inactive	1.74 µM (active)	–	6.92 µM (active)	–	8.57%
CCCN	inactive	inactive	inactive	inactive	inactive	–	inactive	inactive	inactive	inactive	–	inactive	inactive	–	–	–	–
COC(=O)c1ccccc1S(=O)(=O)NC(=O)Nc1nc(C)nc(OC)n1	inactive	inactive	inactive	inactive	inactive	–	inactive	inactive	inactive	inactive	–	inactive	inactive	8.88 µM (active)	35.3 µM (active)	–	–
Oc1ccc(Cl)c(Cl)c1	inactive	inactive	67.5 µM (active)	inactive	inactive	60.2 µM (active)	inactive	inactive	inactive	inactive	inactive	inactive	–	–	–	39.3 µM (active)	–
COC(=O)/C=C(\C)OP(=O)(OC)OC	inactive	inactive	inactive	inactive	inactive	inactive	2.24 µM (active)	3.56 µM (active)	–	17.8 µM (active)	inactive	inactive	inactive	–	71 µM (active)	inactive	–
Nc1ccccc1-c1ccccc1	inactive	inactive	inactive	inactive	inactive	–	inactive	inactive	inactive	inactive	31.5 µM (active)	inactive	–	28.1 µM (active)	35.4 µM (active)	–	–
Nc1nc(N)nc(Cl)n1	inactive	inactive	inactive	inactive	inactive	–	inactive	inactive	inactive	inactive	inactive	inactive	inactive	inactive	inactive	–	–
CCOP(=S)(OCC)Oc1cc(C)nc(N(CC)CC)n1	inactive	inactive	inactive	inactive	inactive	17.2 µM (active)	–	inactive	–	inactive	11.2 µM (active)	inactive	0.633 µM (active)	–	0.399 µM (active)	3.56 µM (active)	–
[Cl][Hg][c]1ccccc1	1.54 µM (active)	inactive	0.486 µM (active)	inactive	12.2 µM (active)	–	inactive	inactive	–	inactive	–	17.4 µM (active)	8.94 µM (active)	0.796 µM (active)	–	28.3 µM (active)	–
NC(=O)C(Cl)Cl	inactive	inactive	inactive	inactive	inactive	inactive	inactive	–	inactive	inactive	inactive	inactive	inactive	inactive	inactive	inactive	–
CC(Cc1ccc(OCC(=O)O)cc1)NCC(O)c1csc(C(F)(F)F)n1 (stereo not drawn)	inactive	inactive	inactive	inactive	inactive	–	inactive	inactive	inactive	inactive	inactive	inactive	inactive	–	inactive	35.6 µM (active)	–
CCCCn1cc[n+](C)c1 (tested in a mixture with another compound)	inactive	inactive	inactive	inactive	inactive	–	–	–	–	–	–	inactive	–	–	–	–	–
Clc1cc(Cl)c(-c2cc(Cl)c(Cl)cc2Cl)cc1Cl	inactive	inactive	inactive	inactive	inactive	–	inactive	–	inactive	inactive	inactive	inactive	inactive	inactive	–	–	–
Nc1c(Cl)c(Cl)c(Cl)c(Cl)c1Cl	inactive	inactive	inactive	inactive	inactive	–	inactive	–	inactive	inactive	inactive	inactive	–	–	–	1.3 µM (active)	–
CCOP(=S)(OCC)SC(CCl)N1C(=O)c2ccccc2C1=O (stereo not drawn)	inactive	inactive	–	inactive	inactive	4.33 µM (active)	31.7 µM (active)	63.3 µM (active)	10 µM (active)	1.42 µM (active)	–	inactive	1.59 µM (active)	39.9 µM (active)	0.399 µM (active)	63.3 µM (active)	–
C=CC(=C)C	inactive	inactive	–	inactive	inactive	inactive	inactive	inactive	–	inactive	inactive	inactive	inactive	inactive	–	inactive	–
Cc1nn(-c2cc(NS(C)(=O)=O)c(Cl)cc2Cl)c(=O)n1C(F)F	inactive	inactive	–	inactive	inactive	inactive	inactive	inactive	inactive	inactive	39.9 µM (active)	inactive	inactive	inactive	inactive	–	–
Brc1ccc(Oc2ccc(Br)cc2Br)c(Br)c1	inactive	inactive	–	inactive	inactive	30.7 µM (active)	inactive	inactive	inactive	inactive	12.6 µM (active)	inactive	inactive	inactive	0.142 µM (active)	12.6 µM (active)	–
Cc1c([N+](=O)[O-])c(C)c([N+](=O)[O-])c(C(C)(C)C)c1[N+](=O)[O-]	inactive	inactive	–	inactive	inactive	48.6 µM (active)	inactive	–	inactive	inactive	–	–	inactive	inactive	inactive	–	–
CSC(=O)c1c(C(F)F)nc(C(F)(F)F)c(C(=O)SC)c1CC(C)C	inactive	inactive	–	inactive	inactive	4.83 µM (active)	inactive	–	inactive	inactive	9.97 µM (active)	–	6.29 µM (active)	inactive	3.15 µM (active)	3.15 µM (active)	–
COP(=S)(OC)Oc1nc(Cl)c(Cl)cc1Cl	inactive	inactive	–	inactive	inactive	inactive	inactive	inactive	inactive	inactive	25.2 µM (active)	inactive	11.2 µM (active)	–	–	44.8 µM (active)	–
C[C@@H]1CC2=CC(=O)CC[C@@H]2[C@H]2CC[C@@]3(C)[C@@H](CC[C@]3(C)O)[C@@H]21	inactive	inactive	–	inactive	inactive	inactive	inactive	inactive	inactive	inactive	–	inactive	–	inactive	8.71 µM (active)	–	–
CC(=O)[O-].CC(=O)[O-].O.O.O.[Pb+2]	inactive	inactive	inactive	inactive	inactive	–	–	–	–	–	–	inactive	–	–	–	–	–
CC(=O)O.CC(=O)O.CC(=O)O.CC(=O)O.CC(=O)O.CC(=O)O.CC(=O)O.O.O.[Cr].[Cr].[Cr]	inactive	inactive	inactive	inactive	inactive	–	–	–	–	–	–	inactive	–	–	–	–	–
